About 83,000 compounds went through this panel and 20% of them were active in at least one assay; those are over-represented in the sample as a whole.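 Treatment: one concentration, 48 hours, 96-well format. Scoring: percent growth, with anything below 10 considered active.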 Calls of active or inactive are those of the source.
What was measured:
Assay in all cases: NCI-60 one-dose screen, 48 h (100 = growth as untreated, 0 = no growth, -100 = all killed)
Conditions in all cases: 10 µM unless noted
NCI-H23 lung = test system: NCI-H23 lung
NCI-H226 lung = test system: NCI-H226 lung
NCI-H322M lung = test system: NCI-H322M lung
HOP-62 NSCLC = test system: HOP-62 NSCLC
NCI-H460 lung = test system: NCI-H460 lung
NCI-H522 lung = test system: NCI-H522 lung
786-0 renal = test system: 786-0 renal
COLO 205 colon = test system: COLO 205 colon
DU-145 prostate = test system: DU-145 prostate
A549/ATCC NSCLC = test system: A549/ATCC NSCLC

Measured: growth

CC(=O)Nc1ccc2c(c1)Cc1c(F)c(F)c(F)c(F)c1-2
inactive: NCI-H23 lung 25.2% | NCI-H226 lung 76.5% | NCI-H322M lung 81.9% | HOP-62 NSCLC 107% | NCI-H460 lung 65.8% | NCI-H522 lung 23.2% | 786-0 renal 75.3% | COLO 205 colon 105% | DU-145 prostate 96.4%

CN(C)c1ccc(/C=C\c2ccnc3ccccc23)cc1
active: NCI-H522 lung -7.89%
inactive: NCI-H23 lung 13.1% | NCI-H226 lung 39% | NCI-H322M lung 90.6% | HOP-62 NSCLC 82% | NCI-H460 lung 86.9% | 786-0 renal 65.1% | COLO 205 colon 81.2% | DU-145 prostate 85.1%

COc1ccc2c(c1)C(=O)/C(=C/c1cccc(OCC(=O)c3ccccc3)c1)CC2
inactive: NCI-H23 lung 87.4% | NCI-H226 lung 75.9% | NCI-H322M lung 108% | HOP-62 NSCLC 101% | NCI-H460 lung 113% | NCI-H522 lung 64.7% | 786-0 renal 87.6% | COLO 205 colon 136%

CC1=NN(c2ccccc2Cl)C(=O)/C1=C\c1cn(S(=O)(=O)c2ccc(C)cc2)c2ccccc12
inactive: NCI-H23 lung 83.9% | NCI-H226 lung 79.9% | NCI-H322M lung 105% | HOP-62 NSCLC 62.3% | NCI-H460 lung 119% | A549/ATCC NSCLC 109% | 786-0 renal 94.9% | COLO 205 colon 142% | DU-145 prostate 114%

O=C(Cc1ccccn1)C(F)(F)C(F)(F)C(F)(F)F
inactive: NCI-H23 lung 104% | NCI-H226 lung 102% | NCI-H322M lung 116% | HOP-62 NSCLC 97.5% | NCI-H460 lung 111% | NCI-H522 lung 111% | 786-0 renal 104% | COLO 205 colon 127% | DU-145 prostate 112%
